The source of these data is PubChem BioAssay (NCI).

Structures are written as SMILES. This is part of a sample that, as a whole, favours compounds with a hit. Of some 83,000 tested, about 20% had one in any assay.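 Testing used 96-well plates and a 48-hour single-concentration exposure. Example: -40 means 40% of the starting cells died.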 Unmarked numbers belong to inactive results. The source made the active and inactive calls. How the source made its calls: active means growth percent below 10; inactive means the rest.

Among the test systems are DU-145 prostate; K-562 leukemia; MALME-3M melanoma; RXF 393 renal; SF-268 CNS; SF-295 CNS; SF-539 CNS; UACC-257 melanoma; M14 melanoma; MDA-MB-231 breast.
Holding throughout (test): NCI-60 one-dose screen, 48 h (100 = growth as untreated, 0 = no growth, -100 = all killed)
Settings in all cases: 10 µM unless noted

Turning to `CC/C(=C(\c1ccccc1)c1ccc(OCCNC)cc1)c1ccccc1`, the growth in the experiment on DU-145 prostate is -66.8% (active); with K-562 leukemia, -5.96% (active); in the experiment with MALME-3M melanoma it was -92.9% (active); in the experiment with RXF 393 renal it was -97.6% (active); in the experiment with SF-268 CNS it was 1.29% (active); in the experiment with SF-295 CNS, -99.3% (active). The growth is -98% (active) with SF-539 CNS, -68.4% (active) in the experiment with UACC-257 melanoma and -89.7% (active) in the experiment with M14 melanoma.
Turning to `N=S(=O)(NC(=O)c1ccc(Cl)cc1Cl)c1ccc(Br)s1` (centres undefined), the growth with DU-145 prostate was 105%; in the experiment on K-562 leukemia it was 107%; in the experiment with MDA-MB-231 breast it was 98.2%; in the experiment with RXF 393 renal, 91.7%; with SF-268 CNS, 99.8%; in the experiment with SF-295 CNS it was 89.6%. Also, the growth with SF-539 CNS is 91.7%; with UACC-257 melanoma, 98.2%; with M14 melanoma, 99.8%.
As to `C=CCSc1nnc(-c2ccc(C(C)(C)C)cc2)n1-c1cccc(C(F)(F)F)c1`, the growth with DU-145 prostate was 54.3%; with K-562 leukemia, 20.3%; with MALME-3M melanoma it was 66.1%; in the experiment on RXF 393 renal, 18.1%; in the experiment on SF-295 CNS, 29.3%; in the experiment on SF-539 CNS, 69.5%. For the same molecule, the growth in the experiment with UACC-257 melanoma was 48.5%; in the experiment on M14 melanoma, 45.3%.
For the molecule `CCCCCCCCCCCCN1CCCC(C)C1` (centres undefined), the growth in the experiment on DU-145 prostate was 95.2%; in the experiment on K-562 leukemia, 19.2%; in the experiment on MALME-3M melanoma it was 107%; in the experiment on MDA-MB-231 breast it was 55.8%; with SF-268 CNS it was 89.7%; in the experiment with SF-539 CNS, 86.4%. In addition, the growth in the experiment with UACC-257 melanoma is 88.3%; in the experiment on M14 melanoma, 82.7%.
On to `O=[N+]([O-])c1c(F)cccc1Nc1cccc(F)c1`, for which the growth with DU-145 prostate was 108%; in the experiment with K-562 leukemia, 95.4%; in the experiment with RXF 393 renal, 102%; in the experiment with SF-268 CNS, 105%; in the experiment on SF-295 CNS, 87%; in the experiment with SF-539 CNS, 102%. Also, the growth is 93.2% with UACC-257 melanoma and 103% in the experiment on M14 melanoma.
Take `Cc1cc2c(cc1C)NC1=C(N2)OC(c2c3ccccc3cc3ccccc23)C1=O` (centres undefined): the growth with DU-145 prostate is 16.7%; in the experiment on K-562 leukemia it was 9.62% (active); in the experiment on MALME-3M melanoma, 13.9%; in the experiment with RXF 393 renal, 24.2%; in the experiment with SF-268 CNS, 39.3%; in the experiment on SF-295 CNS it was -1.93% (active). In addition, the growth is -21.9% (active) with SF-539 CNS, 65.5% with UACC-257 melanoma and 10% with M14 melanoma.
As for `CC(C)CC(CC1=CCC2CC1C2(C)C)C1=C(O)C(C)(C)C(=O)C(C)(C)C1=O` (centres undefined), the growth with DU-145 prostate was 33.6%; with MALME-3M melanoma, 13.9%; in the experiment with MDA-MB-231 breast it was -6.26% (active); in the experiment with RXF 393 renal it was 7.5% (active); in the experiment on SF-268 CNS, 21.4%; in the experiment on SF-295 CNS, -24.3% (active). The growth with SF-539 CNS was 17%; with UACC-257 melanoma, -23.2% (active); in the experiment on M14 melanoma it was 20.3%.
`Cc1cccc(NC(=O)c2sc3nc4c(cc3c2N)C(=O)CCC4)c1`: the growth was 9.01% (active) with DU-145 prostate; 18.8% in the experiment with K-562 leukemia; 36.6% with MDA-MB-231 breast; 22.7% with RXF 393 renal; 64.8% in the experiment on SF-268 CNS; 20.6% with SF-295 CNS. Also, the growth was -27.7% (active) in the experiment on SF-539 CNS, 76.3% with UACC-257 melanoma and 21.8% in the experiment on M14 melanoma.
Take `Nc1c(C(=O)Nc2ccccc2Cl)sc2nc3c(cc12)CCCCCC3`: the growth in the experiment on DU-145 prostate was 56.3%; in the experiment on K-562 leukemia, 23.3%; in the experiment on MALME-3M melanoma it was -13.3% (active); in the experiment with RXF 393 renal, -34.6% (active); in the experiment on SF-268 CNS, 38.4%; in the experiment with SF-295 CNS it was 36.6%. Further, the growth in the experiment with SF-539 CNS was 14.3%; in the experiment on UACC-257 melanoma, 58.4%; in the experiment with M14 melanoma, 34.5%.
With `O=C(Nc1cccc2c1C(=O)c1cccc(Nc3cccc4c3C(=O)c3cccc(NC(=O)c5ccccc5)c3C4=O)c1C2=O)c1ccccc1`, the growth in the experiment on DU-145 prostate is 120%; in the experiment on K-562 leukemia it was 116%; in the experiment on MALME-3M melanoma, 120%; with RXF 393 renal it was 120%; with SF-268 CNS, 110%; in the experiment with SF-295 CNS, 100%. For the same molecule, the growth with SF-539 CNS is 109%; in the experiment on UACC-257 melanoma it was 103%; in the experiment on M14 melanoma it was 104%.
With `Cc1ccc(Nc2c(C(N)=O)cnc3ccc(-c4csc(N)n4)cc23)cc1`, the growth is 103% with DU-145 prostate; 113% in the experiment with K-562 leukemia; 98.8% in the experiment with MDA-MB-231 breast; 98.3% with RXF 393 renal; 106% with SF-268 CNS; 98.7% with SF-295 CNS. Besides, the growth in the experiment on SF-539 CNS was 92%; in the experiment on UACC-257 melanoma, 101%; in the experiment on M14 melanoma, 98.6%.
As to `O=C(NC(Cc1ccccc1)C(=O)CCl)OCc1ccccc1` (centres undefined), the growth is 93.5% in the experiment on DU-145 prostate; 13.7% in the experiment with K-562 leukemia; 72.4% in the experiment on MALME-3M melanoma; 73.9% with MDA-MB-231 breast; 63.2% in the experiment with SF-268 CNS; 62.4% in the experiment on SF-539 CNS. Also, the growth with UACC-257 melanoma is 87.2%; in the experiment with M14 melanoma, 80.1%.
For `COc1cccc(NC(=O)c2sc3nc4c(cc3c2N)CN(Cc2ccccc2)CC4)c1`, the growth in the experiment with DU-145 prostate was 66.1%; in the experiment with K-562 leukemia, 33.2%; in the experiment on MDA-MB-231 breast, 62.5%; in the experiment with RXF 393 renal it was 49.3%; in the experiment with SF-268 CNS, 42.9%; in the experiment with SF-295 CNS, 49.6%. The growth was 30.5% with SF-539 CNS, 61.2% with UACC-257 melanoma and 68.2% in the experiment with M14 melanoma.
On to `CC(=O)OCC1OC(OC2=C(CC=C(Cl)Cl)C(=O)c3ccccc3C2=O)C(OC(C)=O)C(OC(C)=O)C1OC(C)=O` (centres undefined), for which the growth is 104% in the experiment on DU-145 prostate; -12.5% (active) in the experiment on K-562 leukemia; 51.6% in the experiment with MALME-3M melanoma; 69.5% in the experiment on MDA-MB-231 breast; 88.8% in the experiment with SF-268 CNS; 90.5% with SF-539 CNS. Moreover, the growth was 94% in the experiment on UACC-257 melanoma and 110% with M14 melanoma.
For `COC1C/C(=N\O)C2OC(c3ccccc3)OCC2O1` (centres undefined), the growth in the experiment on DU-145 prostate is 109%; in the experiment with K-562 leukemia, 97.3%; in the experiment with MALME-3M melanoma it was 100%; with MDA-MB-231 breast, 105%; in the experiment on SF-268 CNS, 109%; in the experiment with SF-539 CNS, 101%. The results for the growth with UACC-257 melanoma and with M14 melanoma were 68.1% and 104%, respectively.
